We go through 34 compounds from PubChem BioAssay (NCI).

SMILES strings stand for the structures. This is part of a sample that, as a whole, favours compounds with a hit. Of some 83,000 tested, about 20% had one in any assay.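 A percent growth of 40 corresponds to 60% growth inhibition; 0 means no net growth; -100 means all cells died. Active threshold: below 10.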 The source made the active and inactive calls.

The subject of this test is HL-60(TB) leukemia. Description: NCI-60 one-dose screen, 48 h (100 = growth as untreated, 0 = no growth, -100 = all killed). As to conditions: 10 µM unless noted.
In the case of `CN(C)CCNC(=O)c1ccc(-c2nc3ccc4[nH]ncc4c3c3c2CCC3)cc1`, the growth is -18.8% (active).

Regarding `Cc1ccccc1NC1CC(=O)N(c2ccc(Cl)cc2Cl)C1=O` (centres undefined), the growth is 102% (inactive).

Regarding `CCOC(=O)C(=O)Nc1ccc2c(ccn2C(=O)c2cccc(F)c2)c1`, the growth is 99.2% (inactive).

With `CC1CC(=O)C2=C(C1)Nc1ccc(Br)cc1CC2c1c[nH]c2ccc(Br)cc12` (centres undefined), the growth is 21.2% (inactive).

On to `O=c1oc2ccc(-c3ccc(F)cc3F)cc2c(=O)n1-c1ccc(F)c(F)c1`, for which the growth was -18.9% (active).

With `Oc1[nH]c2ccc(Cl)cc2c1N=Nc1nc(N=Nc2c(O)[nH]c3ccc(Cl)cc23)nc(N2CCCCC2)n1`, the growth is 71.5% (inactive).

Regarding `CC(C)=CCc1c2c(c(O)c3c1O[C@]14C(=C[C@@H]5C[C@H]1C(C)(C)O[C@@]4(C/C=C(/C)C(=O)O)C5=O)C3=O)CC(O)C(C)(C)O2` (some centres undefined), the growth is -17.2% (active).

Turning to `COc1ccc(-c2nnc(SCc3ccc(O)c4ncccc34)o2)cc1`, the growth is 18.3% (inactive).

`O=C(Nc1cccc(Cl)c1)Nc1nc2cc([N+](=O)[O-])ccc2o1`: the growth is 52.7% (inactive).

For `N#Cc1c(-c2cccs2)cc(-c2cnccn2)nc1SCC(=O)Nc1ccc(Br)cc1`, the growth is 107% (inactive).

Turning to `CN1CCN(Cc2ccc(NC(=O)c3cncc(C#Cc4cnc5ccc(N)nn45)c3)cc2C(F)(F)F)CC1`, the growth was 2.82% (active).

As for `CC1(C)CC[C@]2(C(=O)N3CCOCC3)CC[C@]3(C)C(=CC[C@@H]4[C@@]5(C)C/C(=C/c6ccccn6)C(=O)C(C)(C)[C@@H]5CC[C@]43C)[C@@H]2C1`, the growth was 6.91% (active).

Regarding `CCOC(=O)Nc1ccc(-c2nc(-c3cccc(O)c3)c(-c3ccnc(Br)c3)[nH]2)cc1`, the growth was -11.1% (active).

As for `COc1ccc(-c2nn(-c3ccc(S(C)(=O)=O)cc3)cc2/C=N/O)cc1`, the growth is 103% (inactive).

On to `O=C(CCCCCCN1CC(=O)N2[C@@H](c3ccccc3Br)c3[nH]c4ccccc4c3C[C@H]2C1=O)NO`, for which the growth is 5.1% (active).

Regarding `COc1ccc(/C=C2\SC(=Nc3cc(C)[nH]n3)NC2=O)cc1`, the growth was 87.1% (inactive).

Regarding `O=C1CCCc2nc(Nc3ccc(S(=O)(=O)Nc4ccc([N+](=O)[O-])cc4)cc3)ncc21`, the growth is 110% (inactive).

On to `CCCC(=O)NC(c1cccnc1)c1ccc2c(C)ccnc2c1O` (centres undefined), for which the growth is 6.67% (active).

As to `O=c1c2c(O)cccc2oc2c3c(cc(O)c12)O[C@H]1OC=C[C@@H]31`, the growth is 89.7% (inactive).

On to `C#C[C@]1(O)CC[C@H]2[C@@H]3CC=C4c5sc(Nc6cccc(F)c6)nc5CC[C@]4(C)[C@H]3CC[C@@]21C`, for which the growth is -13.1% (active).

With `CCCn1cnc2c(c1=N)C(c1ccc(Cl)cc1)c1sc3c(CC)cccc3c1O2` (centres undefined), the growth is 0.217% (active).

Take `COc1ccc(-c2nc3ccc(-c4nnc(SCC(=O)Nc5ccc(C(=O)/C=C/c6ccccc6)cc5)o4)cc3[nH]2)cc1OC`: the growth was 100% (inactive).

For `Nc1nc(N)c2c(n1)NC(c1ccc(C(F)(F)F)cc1)CC(c1ccc(Nc3nc(NCCO)nc(Nc4ccc(Cl)cc4)n3)cc1)=N2` (centres undefined), the growth is -28.3% (active).

With `COc1ccc2[nH]cc(-c3nc(N)nnc3-c3cn(C)c4ccc(Br)cc34)c2c1`, the growth is -26.6% (active).

`ClC(Cl)c1nc(-c2ccco2)n2nc(-c3ccccc3)cc2n1`: the growth was -24.4% (active).

`N#Cc1c(-c2cccs2)cc(-c2cnccn2)nc1SCC(=O)NNC(=S)Nc1ccc(F)cc1`: the growth is 122% (inactive).

Turning to `[Cl][Ru].c1ccc(-c2cc(-c3ccccn3)nc(-c3ccccn3)c2)cc1.c1ccc(-c2ccnc3c2ccc2c(-c4ccccc4)ccnc23)cc1`, the growth was -29.2% (active).

`O=C(NCCCCCCNC(=O)c1c2c(nc3ccccc13)-c1cccnc1SC2)c1c2c(nc3ccccc13)-c1cccnc1SC2`: the growth was 24% (inactive).

For the compound `NC(=O)c1c(NC(=O)c2ccccc2C(F)(F)F)sc2c1CCC(=O)C2`, the growth is 1.97% (active).

As to `COc1cccc(NC2=CC(=O)C(C)=C(C)C2=O)c1`, the growth was 3.49% (active).

For `COC(=O)[C@@H](Cc1c[nH]c2ccccc12)NC(=O)CCCCOc1cc(O)c2c(=O)cc(-c3ccccc3)oc2c1`, the growth is 84.1% (inactive).

On to `CCN(CC)c1ccc(/C=N/NC(=O)c2ccc(NS(C)(=O)=O)cc2)cc1`, for which the growth is 3.16% (active).

As to `C/C(=N\NC(=S)Nc1ccc(Br)cc1)c1cc2ccccc2oc1=O`, the growth is 1.53% (active).

As to `O=C(CSc1nnc(-c2ccc(Cl)cc2)n1-c1ccccc1)Nc1ccc(Cl)cc1`, the growth was 79.8% (inactive).
